Assay outcomes as filed in PubChem.
Measles CPE – protection of cells from measles virus | Measles virus-infected cells, CPE protection, absorbance | AID 841 | protection (pct of control), % at 4 µM | hit rate 1.5% among 140,000; in the data active = protection mostly above about 24%, no sharp cut-off; inactive = mostly below about 26%
MT1-MMP txn act – activates MT1-MMP transcription; HT1080 MT1-MMP promoter luciferase reporter, luminescence, overnight; active compounds read high; activation factor at 10 µM; hit rate 0.16% among 86,000;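 active = activation factor of at least 2 for MT1-MMP transcription at 10 µM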
Smad3 inh – blocks human Smad3 binding to FoxH1 peptide; P84022; TR-FRET Smad3/Dy647-FoxH1 peptide binding, europium anti-His; inhibition, % at 25 µM; hit rate 0.29% among 88,000; AID 630;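 active = compounds that reduce the energy-transfer binding signal between the protein and its labelled peptide by more than half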;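 also: 0% = Smad3 plus labelled peptide maximal FRET and 100% = peptide-only background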
Target sequence (P84022 whole entry, looked up): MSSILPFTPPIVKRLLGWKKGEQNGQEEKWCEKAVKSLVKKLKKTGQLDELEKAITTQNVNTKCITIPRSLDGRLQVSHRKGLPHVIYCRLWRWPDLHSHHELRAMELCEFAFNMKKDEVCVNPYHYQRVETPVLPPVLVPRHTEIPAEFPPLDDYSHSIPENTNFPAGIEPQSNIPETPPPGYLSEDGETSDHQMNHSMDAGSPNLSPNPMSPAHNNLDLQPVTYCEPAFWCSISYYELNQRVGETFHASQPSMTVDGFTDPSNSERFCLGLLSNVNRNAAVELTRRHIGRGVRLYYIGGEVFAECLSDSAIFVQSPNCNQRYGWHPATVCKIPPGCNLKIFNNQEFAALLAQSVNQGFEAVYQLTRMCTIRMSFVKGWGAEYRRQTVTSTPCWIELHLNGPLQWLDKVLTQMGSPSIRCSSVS
Active calls of the source: *; . = no result given. In the library only some 1.7% were active in any assay of this set; here they are far more common.

SMILES	Measles CPE	MT1-MMP txn act	Smad3 inh
CCOC(=O)c1c2c(n(C)c1COC)C(=O)C(=O)c1ccc(Br)cc1-2	.	0.7	75*
COC(=O)c1cc(Br)c(=O)n(Cc2ccncc2)c1	25	1.1	-12
S=C(NCCC(c1ccccc1)c1ccccc1)Nc1ccc(Cl)cc1	48*	.	.
N/N=C1/CC(=O)NC(=O)N1	.	.	-10
CCC1(C)CC(c2csc(N)n2)CCO1 (stereo not given)	65*	1.2	5
O=S(=O)(NCc1cccnc1)c1cccc2cccnc12	1	1.1	.
CCOC(=O)Cc1ccc2sc(-c3ccccc3)nc2c1	13	.	.
CC(C)CCC[C@@H](C)[C@@H]1CC[C@@H]2[C@H]3CC[C@H]4C[C@@H](N)CC[C@]4(C)[C@@H]3CC[C@]21C	.	.	-1
CCCCC(=O)Nc1ccc(C(=O)NN2C(=O)c3ccccc3C2=O)cc1	19	.	.
CC(NS(=O)(=O)c1ccccc1)C(c1cccs1)N1CCN(c2ccccc2)CC1 (stereo not given)	2	1.3	4
COc1ccc2c(c1)Cc1sc(NC(=O)c3ccco3)nc1-2	2	1.8	19
Cc1ccc(NC(=O)c2ccc(CSc3nnc(C)s3)cc2)c(C)c1	5	.	.
CN(C)CCCN1CCC2(CCC(C(C)(C)C)CC2)CC1	.	.	8
NC(=O)[C@@H]1CCCNC1	.	.	-3
Cn1c(=O)[nH]c(NC2CCCCC2)c([N+](=O)[O-])c1=O	3	.	.
CC1(C)C2CCC1(C)C(NC(=O)CCN1CCCCC1)C2 (stereo not given)	4	1.1	-9
CSc1nnc(-c2ccc(Cl)cc2Cl)o1	89*	1.4	10
BrC(c1cccc2ccccc12)c1cccc2ccccc12	.	.	5
CCCSc1ccc2nc(-c3ccccc3)cn2c1	5	.	.
CCOC(=O)c1c(-c2ccc(F)cc2)csc1NC(=O)c1c(-c2ccccc2)noc1C	67*	.	.
Cc1ccc(C2CC(c3ccc(Cl)cc3)=NNC2=O)cc1 (stereo not given)	49*	1.2	2
Cc1cccc(NC(=O)CSc2nc(N)cc(N)n2)c1	13	.	1
O=C(Cn1cc(C(F)(F)F)ccc1=O)N/N=C/c1ccc(Cl)cc1	15	.	.
N#CC1=C(N)OC2=C(C(=O)CCC2)[C@]12C(=O)N(CC(N)=O)c1ccccc12	25	1	13
C/C(=N\S(=O)(=O)c1ccc(Cl)c(Cl)c1)OCC(C)(C)C	.	.	3
SMILES	Measles CPE	MT1-MMP txn act	Smad3 inh
Fc1ccc(CN2CCN(c3ncccn3)CC2)cc1	36*	1.1	8
C/C(=N\O)[C@@H]1C[C@H](CC(=O)O)C1(C)C	.	.	-1
CN(C)S(=O)(=O)c1cccc(C(=O)NC2CCCc3ccccc32)c1 (stereo not given)	13	1.2	-4
CCOC(=O)CNNC(=O)Nc1ccc(Cl)c(Cl)c1	21*	.	.
CCOC(=O)c1sc(-c2ccccc2)cc1N	8	1.5	-14
COc1ccc(C(=O)Nc2nc(-c3cccs3)cs2)cc1	7	1.7	0
Cc1ccccc1-n1c(SCc2csc(Nc3ccccc3)n2)nnc1-c1cccnc1	10	.	.
COc1ccc(N2CCN(C(=O)c3ccc(NS(=O)(=O)c4ccc(F)c(F)c4)cc3)CC2)cc1	20	1	36
O=C(COC(=O)c1n[nH]c2ccccc12)NC(=O)NCc1ccco1	25*	1.1	-22
CNc1cccc2c1C(=O)c1ccccc1C2=O	6	.	.
CC(c1ccccc1)C1CC(=O)N(C2CCCCC2)C1=O (stereo not given)	16	1	54*
O=C1C2CCCN2C(c2cccs2)N1c1ccc(Cl)cc1 (stereo not given)	25*	1.4	2
Cc1ccc(C(=O)CSc2ncn[nH]2)cc1	15	1.3	-2
Cc1ccc(C)c(NS(=O)(=O)c2ccc(OCC(=O)NCc3ccco3)cc2)c1	13	1.1	10
CCn1c(=O)c2c3c(sc2n2c(=S)[nH]nc12)CCC3	14	1.1	-16
C[C@@H](N)/C(N)=N\O	.	.	5
Cc1ccc(-n2c(C)cc(C3=NNC(=NC4CC4)SC3)c2C)cc1C	74*	.	.
CCC/C=C(\CCC)C(NS(=O)(=O)c1ccccc1)c1ccc(C(F)(F)F)cc1 (stereo not given)	.	1.2	.
COC(=O)c1ccc(C(NC(=O)OCc2ccccc2)/C(C)=C/[C@@H](C)C(=O)N(C)Cc2cccnc2)cc1 (stereo not given in full)	.	1.1	.
CCc1cccc(C)c1NC(=O)CSc1nc2ccccc2n1CC(=O)N(C)C	2	1.1	-9
CCC1=C2CC[C@H]3C(=O)NC(=O)[C@H]3[C@H]2[C@@]2(Cc3ccccc3)C(=NCC3CC3)OC(=O)N2C1=O	.	1.2	.
Clc1ccc(SCCCCN2CCNCC2)cc1	10	.	.
CCOC(=O)C1=C(C)NC2=C(C(=O)C(C(=O)OCC)C(c3ccco3)C2)C1c1ccccn1 (stereo not given)	50*	1.1	-3
Cc1ccccc1CN1C2=NCCN2C(=O)C2=C1CCN(Cc1ccccc1)C2	.	.	7
Cc1ccc(/C=N/Nc2nc(Cl)c(Cl)cc2Cl)s1	17	2*	-11
SMILES	Measles CPE	MT1-MMP txn act	Smad3 inh
Cc1cc(SCC(=O)c2cccs2)n2nc(C)c(-c3ccccc3)c2n1	60*	.	.
Cc1ccc(CSC(N)=Nc2ccccc2)cc1C	.	.	21
OCCN(/C=N/c1nc(-c2ccc(Br)cc2)cs1)CCO	32*	.	.
COC(=O)c1ccccc1NC(=S)NC(=O)c1ccc2ccccc2c1	4	.	.
CCN(CC)C(=O)c1cc2c(=O)n3cccc(C)c3nc2n1C	3	1.1	10
Cc1ccc(CC2SC(=Nc3ccccc3)N(c3ccccc3)C2=O)cc1 (stereo not given)	5	.	.
Cc1sc2ccccc2[n+]1CCC(=O)O	.	.	72*
Cn1c(=S)c2[nH]c(SCCN3C(=O)c4ccccc4C3=O)nc2n(C)c1=O	.	.	-26
O=C(COC(=O)/C=C/c1ccc([N+](=O)[O-])cc1)NC(c1ccccc1)c1ccccc1	5	.	.
CC(=O)c1c(OC(=O)c2ccc(C)cc2)c2ccccc2n1C	71*	.	.
CC(C)Cc1cc(C(=O)O)n[nH]1	19*	1.3	-9
COC(=O)CSc1nc2ccccc2o1	43*	1.3	-4
COc1ccc(CCNC(=O)c2ccc(CN3CCC(Cc4ccccc4)CC3)cc2)cc1	12	.	.
CC1(C)NC(=O)N(CC(O)COc2ccccc2C(=O)N2CCCCC2)C1=O (stereo not given)	44*	1.1	7
Cc1cc(SCC#N)n2nc(C)c(-c3ccccc3)c2n1	14	0.8	1
Cc1cc(C(=O)NP(=O)(N2CCOCC2)N2CCOCC2)c(C)n1-c1ccc(Br)cc1	46*	.	.
CCc1ccc(C2CC(=O)N3CN(c4ccccc4)CSC3=C2C#N)cc1 (stereo not given)	2	1.1	6
